Here are results for 63 molecules from PubChem BioAssay AID1259420 (Broad Institute, 2018).

Each structure is given as a SMILES string. Several values for one entry are separate records, joined by “and”; a condition that tells them apart may be missing. Equal values may be shown once. Hit rate of the full screen: of about 1,000 compounds, about 250 (25%) were called active. Another 31% or so got no clear call; they are omitted. The list is a sample of the results. Results with a measured potency or affinity are listed apart. Values without a mark were called inactive. How the calls were made is not given here. Numbered stars: 1 amine (or outer) side, 2 acyl side, 3 side chain; on linkers, the order of the positions; unused ones are H or OH. Bridge positions count the residues as written; N and C are the ends. Square brackets hold non-standard residues; d marks the D form. Peptide text beside a SMILES is read from it. * marks the point of attachment. ξ: configuration not given here. pTerphenylCO(4''-OnC5H11) = CCCCCOc1ccc(-c2ccc(-c3ccc(C(=O)*)cc3)cc2)cc1; ξOrn(4,5-diOH) = O=C(C(CC(O)C(O)N[*:3])N[*:1])[*:2]; ξhTyr(βξ-OH,γξ-OH) = NC(C(=O)O)C(O)C(O)c1ccc(O)cc1; ξPro(3ξ-OH,4ξ-Me) = CC1CNC(C(=O)O)C1O; Hyp = O=C(O)[CH]1C[CH](O)CN1

This experiment can be described thus: T. gondii intracellular growth, IFN-gamma absent, dose response, cell-based (AID 1259420).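 Further: host cells were HeLa; final incubation lasted 72 hours.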 The note with it: Toxoplasma gondii growth in host cells, no IFN-gamma.

For the molecule `COc1cccc(-c2nn(CC3CC3)c3c2[C@@H]2CN(Cc4ccccc4)C[C@@H]2C3)c1`, for the setting “at 19.5 µM unless noted”, the max activity is 19.1%.

For the molecule `Cc1ccc(Cl)cc1N(CC(=O)Nc1c(F)cccc1F)S(C)(=O)=O`, under “at 19.5 µM unless noted”, the max activity was 8.21% [at 1.2 µM].

Consider `CC(=O)NCC(=O)N1CCC2(CC1)CC(c1ccccc1)C(=O)N2` (configuration not stated), for which the max activity (at 19.5 µM unless noted) was -12.4% [at 10 µM].

In the case of `CN(C)CCO[C@@H]1CN(C(=O)Cc2ccsc2)[C@H]2CCCO[C@@H]12`, the max activity (at 19.5 µM unless noted) is -11.4% [at 10 µM].

Take `CN1CCN(C(=O)Cc2ccsc2)Cc2cccnc21`: the max activity (at 19.5 µM unless noted) is -16.3% [at 2.6 µM].

Turning to `Cc1ccsc1C(=O)N1CCc2nc(-c3cnn(C)c3)nc(NC(C)C)c2C1`, the max activity (at 19.5 µM unless noted) was -6.87%.

In the case of `Cc1ccccc1-c1ccc([C@@H]2[C@H]3CN(C(=O)c4ccncc4)CC(=O)N3[C@H]2CO)cc1`, the max activity (at 19.5 µM unless noted) is 7.3% [at 5 µM].

For `CN1[C@@H]2Cn3c(ccc(/C=C/c4ccccc4)c3=O)[C@H]1[C@@H](C(=O)NC1Cc3ccccc3C1)[C@@H]2CO`, the max activity (at 19.5 µM unless noted) is -16.6% [at 2.6 µM].

As for `Cc1cnn(C(C)C(=O)N2CCc3[nH]nc(-c4ccc(F)c(F)c4)c3C2)c1` (configuration not stated), the max activity (at 19.5 µM unless noted) is 14% [at 0.16 µM].

Consider `Nc1ccc(S(=O)(=O)NC(=O)c2ccccc2)cc1`, for which the max activity (at 19.5 µM unless noted) is 6.39% [at 0.3 µM].

On to `CO[C@H]1CCN(c2ccc(C)nn2)[C@H]1Cc1cnn(C)c1`, for which the max activity (at 19.5 µM unless noted) was 46.8%.

As for `C[C@]12CCC3=C4CCC(=O)C=C4CC[C@H]3[C@@H]1CC[C@@]2(O)CC#N`, the max activity (at 19.5 µM unless noted) is -3.24% [at 0.3 µM].

With `C=CCO[C@@H]1CCN(c2cc(OC)ncn2)[C@H]1Cc1cnn(C)c1`, the max activity (at 19.5 µM unless noted) is -8.84% [at 5 µM].

`Cc1nnc(N2C[C@@H](Oc3ncccc3F)[C@@H]3OCCC[C@@H]32)s1`: the max activity (at 19.5 µM unless noted) was -11.4% [at 0.16 µM].

In the case of `Cc1ccc(-c2cc(C(F)(F)F)nn2-c2ccc(S(N)(=O)=O)cc2)cc1`, for the setting “at 19.5 µM unless noted”, the max activity was -6.96% [at 0.08 µM].

With `CCCNC(=O)C[C@H]1CC[C@@H]2[C@H](COC[C@H](O)CN2C(=O)Nc2ccc(Cl)c(Cl)c2)O1`, where the note is “at 19.5 µM unless noted”, the max activity is 22.5%.

`COc1ccc(CN2C[C@@H]3C[C@H](C(=O)Nc4ccccc4)[C@@H](C2)O3)cc1`: the max activity (at 19.5 µM unless noted) was 24.7%.

As for `CCCNC(=O)[C@@H]1[C@@H](CO)[C@@H]2Cn3c(ccc(C4=CCCCC4)c3=O)[C@@H]2N1Cc1ccccc1F`, the max activity (at 19.5 µM unless noted) was 15.2%.

Take `O=C(c1ccc[nH]1)N1CCC2(CC1)COCCN(c1ncccn1)C2`: the max activity runs as follows: (at 10 µM) -14%; (at 19.5 µM) 9.97%.

For the molecule `CC(C)CCN1Cc2c(C(=O)NC3CCCCC3)ncn2-c2ccccc2S1(=O)=O`, the max activity (at 19.5 µM unless noted) is 17.3%.

Turning to `CO[C@@H]1CCN(c2ncccn2)C[C@@H]1Cc1cccc(C)c1`, the max activity (at 19.5 µM unless noted) was 13.3%.

`CCCCCOc1ccc(-c2ccc(-c3ccc(C(=O)NC4CC(O)C(O)NC(=O)C5C(O)C(C)CN5C(=O)C(C(C)O)NC(=O)C(C(O)C(O)c5ccc(O)cc5)NC(=O)C5CC(O)CN5C(=O)C(C(C)O)NC4=O)cc3)cc2)cc1` (stereo not drawn) ({pTerphenylCO(4''-OnC5H11)}-[ξOrn(4,5-diOH)]T[Hyp][ξhTyr(βξ-OH,γξ-OH)]T[ξPro(3ξ-OH,4ξ-Me)]; lactam 1-C; configuration not given here): the max activity (at 19.5 µM unless noted) was 7.96% [at 0.6 µM].

As to `O=C1N(c2ccccc2)c2ccccc2C1(Cc1ccncc1)Cc1ccncc1`, where the note is “at 19.5 µM unless noted”, the max activity is -9.88% [at 5 µM].

Regarding `C/C=C/c1ccc(C2[C@H]3CNC[C@@H]2N3S(=O)(=O)c2ccccc2C)cc1` (some centres not stated), the max activity (at 19.5 µM unless noted) is 20.6%.

Turning to `O=C(C[C@H]1CC[C@H]2[C@@H](COC[C@@H](O)CN2Cc2cc(F)ccc2F)O1)NCc1ccc(Oc2ccccc2)cc1`, under “at 19.5 µM unless noted”, the max activity was 24%.

Consider `O=C(C[C@@H]1CC[C@@H]2[C@H](COC[C@H](O)CN2S(=O)(=O)c2ccccc2F)O1)N1CCC(Cc2ccccc2)CC1`, for which, where the note is “at 19.5 µM unless noted”, the max activity was -4.67% [at 0.3 µM].

As to `O=C(C[C@@H]1CC[C@H]2[C@@H](COC[C@H](O)CN2Cc2ccc(Oc3ccccc3)cc2)O1)N1CCN(c2ccccc2)CC1`, the max activity (at 19.5 µM unless noted) is -11.8% [at 1.2 µM].

`O=C(C[C@H]1CC[C@@H]2[C@H](COC[C@H](O)CN2Cc2cc(F)ccc2F)O1)NCc1ccc(Oc2ccccc2)cc1`: the max activity (at 19.5 µM unless noted) was 29.1% [at 10 µM].

In the case of `CCCNC(=O)C[C@H]1CC[C@H]2[C@@H](COC[C@@H](O)CN2C(=O)Nc2ccc(Cl)c(Cl)c2)O1`, the max activity (at 19.5 µM unless noted) is -10.6% [at 10 µM].

In the case of `O=C(C[C@@H]1CC[C@@H]2[C@H](COC[C@@H](O)CN2C(=O)Nc2cc(Cl)cc(Cl)c2)O1)N1CCOCC1`, for the setting “at 19.5 µM unless noted”, the max activity is -20.4% [at 10 µM].

Regarding `O=C(C[C@H]1CC[C@H]2[C@@H](COC[C@H](O)CN2S(=O)(=O)c2ccccc2)O1)NCC1CCCCC1`, under “at 19.5 µM unless noted”, the max activity was -7.1% [at 0.3 µM].

As for `O=C(C[C@H]1CC[C@@H]2[C@H](COC[C@@H](O)CN2Cc2ccc(Oc3ccccc3)cc2)O1)N1CCN(c2ccccc2)CC1`, the max activity (at 19.5 µM unless noted) was 17.6%.

`O=C(C[C@H]1CC[C@H]2[C@@H](COC[C@H](O)CN2Cc2ccc(Oc3ccccc3)cc2)O1)N1CCN(c2ccccc2)CC1`: the max activity (at 19.5 µM unless noted) was 19.6%.

`CCCNC(=O)[C@H]1[C@H](CO)[C@H]2Cn3c(ccc(C4=CCCCC4)c3=O)[C@H]2N1Cc1ccccc1F`: for the setting “at 19.5 µM unless noted”, the max activity is 26.7%.

As to `CCC(=O)N1CC(=O)N2[C@@H](CO)[C@H](c3ccc(C#CCC(C)C)cc3)[C@@H]2C1`, the max activity (at 19.5 µM unless noted) is -4.73% [at 2.6 µM].

In the case of `Cc1ccccc1-c1ccc(C2[C@@H]3CN(Cc4cncnc4)C[C@H]2N3)cc1` (some centres not stated), under “at 19.5 µM unless noted”, the max activity is -6.61% [at 10 µM].

On to `CS(=O)(=O)N1C[C@@H]2N[C@H](C1)[C@@H]2c1ccc(-c2ccccc2)cc1`, for which the max activity (at 19.5 µM unless noted) was 14.6% [at 2.6 µM].

Take `COc1cc(CN2C[C@@H]3N[C@H](C2)C3c2ccc(-c3ccc(C#N)cc3)cc2)cc(OC)c1` (some centres not stated): the max activity (at 19.5 µM unless noted) was 9.2% [at 10 µM].

Regarding `COc1cccc(-c2ccc(C3[C@@H]4CN(Cc5ccccn5)C[C@H]3N4)cc2)c1` (some centres not stated), where the note is “at 19.5 µM unless noted”, the max activity is 36.5%.

With `N#Cc1ccc(-c2ccc(C3[C@@H]4CN(S(=O)(=O)c5ccc(F)cc5)C[C@H]3N4)cc2)cc1` (some centres not stated), the max activity (at 19.5 µM unless noted) is 31.5% and 12.6% and 34.4%.

For the molecule `Cn1cnc(S(=O)(=O)N2C[C@@H]3N[C@H](C2)C3c2ccc(-c3ccccc3F)cc2)c1` (some centres not stated), the max activity was 9.35% (at 2.35 µM) and 18.7% (at 19.5 µM).

Turning to `N#Cc1ccc(-c2ccc(C3[C@@H]4CN(C(=O)C5CCCCC5)C[C@H]3N4)cc2)cc1` (some centres not stated), the max activity (at 19.5 µM unless noted) is 18.4%.

On to `COc1cccc(-c2ccc(C3[C@@H]4CN(C(=O)C5CCCCC5)C[C@H]3N4)cc2)c1` (some centres not stated), for which the max activity (at 19.5 µM unless noted) is 23.3%.

Regarding `O=C1CC2C(CCN2Cc2ccc(F)cc2)N1CCN1CCOCC1` (configuration not stated), the max activity (at 19.5 µM unless noted) is -8.01% [at 5 µM].

For the molecule `O=C(Cc1ccccn1)N1CC(=O)N2[C@H](C1)[C@@H](c1ccc(C#CCC3CCCC3)cc1)[C@@H]2CO`, the max activity (at 19.5 µM unless noted) was 30% [at 21 µM].

On to `COC[C@H](N)C(=O)N1CCC(Cc2nnc(SC)n2C)CC1`, for which the max activity (at 19.5 µM unless noted) was 7.97% [at 0.16 µM].

Turning to `CCCNC(=O)[C@@H]1[C@@H](CO)[C@@H]2Cn3c(ccc(/C=C/c4ccccc4)c3=O)[C@@H]2N1CC1CC1`, the max activity (at 19.5 µM unless noted) is -5.81% [at 10 µM].

`Cc1cccc(-c2ccc(C3[C@@H]4CN(C(=O)Nc5ccc(F)cc5)C[C@H]3N4)cc2)c1` (some centres not stated): the max activity (at 19.5 µM unless noted) was 30.6% [at 10 µM].

As for `C/C=C/c1ccc(C2[C@@H]3CN(S(=O)(=O)c4cccc(OC)c4)C[C@H]2N3)cc1` (some centres not stated), the max activity (at 19.5 µM unless noted) is -10.6% [at 0.16 µM].

As to `CCCNC(=O)N1C[C@@H]2N[C@H](C1)C2c1ccc(-c2cccc(F)c2)cc1` (some centres not stated), where the note is “at 19.5 µM unless noted”, the max activity was 16.2% [at 21 µM].

On to `O=S(=O)(c1ccc(F)cc1)N1C[C@@H]2N[C@H](C1)C2c1ccc(/C=C/c2ccccc2)cc1` (some centres not stated), for which the max activity (at 19.5 µM unless noted) was 27.1%.

As to `COCC#Cc1ccc([C@@H]2[C@H]3CN(C(=O)NC4CCCC4)CCCCN3[C@H]2CO)cc1`, for the setting “at 19.5 µM unless noted”, the max activity was 30.5%.

As for `O=C(c1cccc(F)c1)N1CCCCN2[C@H](C1)[C@H](c1ccc(C#CC3(O)CCCC3)cc1)[C@@H]2CO`, the max activity (at 10 µM) is -12.3% and the max activity (at 21 µM) was -8.26%.

`O=C(c1cccc(F)c1)N1CCCCN2[C@H](C1)[C@@H](c1ccc(C#CC3(O)CCCC3)cc1)[C@@H]2CO`: the max activity (at 19.5 µM unless noted) is 13.2%.

Regarding `O=C(Nc1cccc(F)c1)N1CCCCN2[C@H](CO)[C@@H](c3ccc(C#Cc4cccnc4)cc3)[C@@H]2C1`, under “at 19.5 µM unless noted”, the max activity is 5.46% [at 5 µM].

With `O=C(Nc1cccc(F)c1)N1CCCCN2[C@H](C1)[C@@H](c1ccc(C#Cc3cccnc3)cc1)[C@@H]2CO`, the max activity runs as follows: (at 0.3 µM) -7.31%; (at 19.5 µM) -13.4%.

On to `CC(C)CC#Cc1ccc([C@@H]2[C@@H](CO)N3CCCCN(C(=O)Nc4ccccc4)C[C@@H]23)cc1`, for which the max activity (at 19.5 µM unless noted) was 7.18% [at 2.6 µM].

In the case of `O=C(NC1CCCC1)N1CCCCN2[C@@H](CO)[C@H](c3ccc(-c4cccnc4)cc3)[C@@H]2C1`, the max activity (at 19.5 µM unless noted) was 11.1% [at 2.6 µM].

For `O=C(NC1CCCC1)N1CCCCN2[C@H](CO)[C@@H](c3ccc(-c4cccnc4)cc3)[C@H]2C1`, the max activity (at 19.5 µM unless noted) was 9.08% [at 0.038 µM].

As for `CNc1ncc(CN(C)C(=O)c2csc(C)n2)cn1`, the max activity (at 19.5 µM unless noted) was -6.03% [at 5 µM].

Consider `Cc1cnc(N2C[C@@H](c3ccccc3)[C@@]3(CCNC3=O)C2)nc1`, for which the max activity (at 19.5 µM unless noted) is 67.2%.

Turning to `CC1(C)C2CCC1(CS(=O)(=O)O)C(=O)/C2=C\c1ccc(/C=C2/C(=O)C3(CS(=O)(=O)O)CCC2C3(C)C)cc1`, where the note is “at 19.5 µM unless noted”, the max activity was 5.44%.

With `Fc1ccccc1-c1ccc(C2[C@H]3CNC[C@@H]2N3CC2CC2)cc1` (some centres not stated), the max activity (at 19.5 µM unless noted) was 11.6%.
